Measurements taken from PMC8222333, “AsCas12a ultra nuclease facilitates the rapid generation of therapeutic cell medicines”.
Positions count from the first letter of the chain named.

B1: GAAA (dsDNA)
DNA 1: GCTATCTAGTGCTCAGTACGCACTGGAAAAGGAAACTTCTGGCAGGACCAGGTCATGAGATCGGAAGAGCACACGTCTGAACTCCAGTCA
DNA 2: TGACTGGAGTTCAGACGTGTGCTCTTCCGATCTCATGACCTGGTCCTGCCAGAAGTTTCCTTTTCCAGTGCGTACTGAGCACTAGATAGC
RNA: AAUUUCUACUCUUGUAGAUAGGAAACUUCUGGCAGGACC
B2: GAAC (dsDNA)
DNA 1: B1 DNA 1 with A29C
DNA 2: B1 DNA 2 with T62G
RNA: B1 RNA
B3: GAAG (dsDNA)
DNA 1: B1 DNA 1 with A29G
DNA 2: B1 DNA 2 with T62C
RNA: B1 RNA
B4: GAAT (dsDNA)
DNA 1: B1 DNA 1 with A29T
DNA 2: B1 DNA 2 with T62A
RNA: B1 RNA
B5: GACA (dsDNA)
DNA 1: B1 DNA 1 with A28C
DNA 2: B1 DNA 2 with T63G
RNA: B1 RNA
B6: GACC (dsDNA)
DNA 1: B1 DNA 1 with A28C, A29C
DNA 2: B1 DNA 2 with T62G, T63G
RNA: B1 RNA
B7: GACG (dsDNA)
DNA 1: B1 DNA 1 with A28C, A29G
DNA 2: B1 DNA 2 with T62C, T63G
RNA: B1 RNA
B8: GACT (dsDNA)
DNA 1: B1 DNA 1 with A28C, A29T
DNA 2: B1 DNA 2 with T62A, T63G
RNA: B1 RNA
B9: GAGC (dsDNA)
DNA 1: B1 DNA 1 with A28G, A29C
DNA 2: B1 DNA 2 with T62G, T63C
RNA: B1 RNA
B10: GAGG (dsDNA)
DNA 1: B1 DNA 1 with A28G, A29G
DNA 2: B1 DNA 2 with T62C, T63C
RNA: B1 RNA
B11: GAGT (dsDNA)
DNA 1: B1 DNA 1 with A28G, A29T
DNA 2: B1 DNA 2 with T62A, T63C
RNA: B1 RNA
B12: GCAA (dsDNA)
DNA 1: B1 DNA 1 with A27C
DNA 2: B1 DNA 2 with T64G
RNA: B1 RNA
B13: GCAC (dsDNA)
DNA 1: B1 DNA 1 with A27C, A29C
DNA 2: B1 DNA 2 with T62G, T64G
RNA: B1 RNA
B14: GCAG (dsDNA)
DNA 1: B1 DNA 1 with A27C, A29G
DNA 2: B1 DNA 2 with T62C, T64G
RNA: B1 RNA
B15: GCAT (dsDNA)
DNA 1: B1 DNA 1 with A27C, A29T
DNA 2: B1 DNA 2 with T62A, T64G
RNA: B1 RNA
B16: GCCC (dsDNA)
DNA 1: B1 DNA 1 with A27C, A28C, A29C
DNA 2: B1 DNA 2 with T62G, T63G, T64G
RNA: B1 RNA
B17: GCCG (dsDNA)
DNA 1: B1 DNA 1 with A27C, A28C, A29G
DNA 2: B1 DNA 2 with T62C, T63G, T64G
RNA: B1 RNA
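Also: relative affinity from the bound to unbound sequence frequency ratio in Spec-seq.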

What follows are binders tested against dAsCas12a S542R (Acidaminococcus sp., UniProt U2UMQ6 1-1307, S542R;D908A;E993A;D1235A) (assay: Spec-seq (native PAGE EMSA with sequencing of bound and unbound); 25 mM Tris-HCl pH 7.4, 150 mM KCl, 5 mM MgCl2, 10% glycerol, 1 mM DTT, 40 ng/uL salmon sperm DNA; 400 nM Cas12a, 480 nM crRNA, 50 nM library, 37 C 1 h; native PAGE at room temperature; high values mean tight binding). Details: protein: recombinant.
Binder B1 has a binding signal of -8.7 lnKA. B2 gave a binding signal of -8.59 lnKA. B3 showed a binding signal of -8.23 lnKA. In the case of B4, the binding signal is reported as -8.54 lnKA. B5 was tested, and the binding signal was -8.67 lnKA. With B6 the binding signal was -8.46 lnKA. B7 showed a binding signal of -8.56 lnKA. Binder B8 has a binding signal of -8.65 lnKA. Binder B9 has a binding signal of -8.89 lnKA. For B10, the binding signal was -8.75 lnKA. For B11, the binding signal was -8.58 lnKA. B12 was tested, and the binding signal was -8.78 lnKA. Work on B13 yielded a binding signal of -8.62 lnKA. In the case of B14, the binding signal is reported as -8.35 lnKA. B15 gave a binding signal of -8.69 lnKA. With B16 the binding signal was -5 lnKA. Binder B17 has a binding signal of -6.59 lnKA.

What follows are binders tested against d-enCas12a (Acidaminococcus sp., UniProt U2UMQ6 1-1307, E174R;S542R;K548R;D908A;E993A;D1235A) in the same assay as above. Details: protein: recombinant.
B1 showed a binding signal of -5.87 lnKA. With B2 the binding signal was -5.9 lnKA. With B3 the binding signal was -5.82 lnKA. With B4 the binding signal was -5.79 lnKA. Binder B5 has a binding signal of -4.44 lnKA. B6 gave a binding signal of -3.91 lnKA. B7 gave a binding signal of -5.57 lnKA. B8 showed a binding signal of -5.63 lnKA. Work on B9 yielded a binding signal of -5.66 lnKA. B10 gave a binding signal of -5.9 lnKA. For B11, the binding signal was -5.78 lnKA. With B12 the binding signal was -5.83 lnKA. With B13 the binding signal was -5.82 lnKA. B14 was tested, and the binding signal was -6.02 lnKA. B15 was tested, and the binding signal was -5.86 lnKA. B16 gave a binding signal of -2.96 lnKA. B17 was tested, and the binding signal was -5.48 lnKA.

The binders below were run against d-enCas12a-Ultra (Acidaminococcus sp., UniProt U2UMQ6 1-1307, E174R;S542R;K548R;M537R;F870L;D908A;E993A;D1235A) in the same assay as above. Details: protein: recombinant.
In the case of B1, the binding signal is reported as -3.36 lnKA. With B2 the binding signal was -3.33 lnKA. B3 gave a binding signal of -3.51 lnKA. Binder B4 has a binding signal of -3.39 lnKA. With B5 the binding signal was -1.74 lnKA. B6 showed a binding signal of -1.34 lnKA. B7 showed a binding signal of -2.93 lnKA. For B8, the binding signal was -3.01 lnKA. With B9 the binding signal was -3.45 lnKA. Work on B10 yielded a binding signal of -3.51 lnKA. B11 gave a binding signal of -3.48 lnKA. B12 showed a binding signal of -3.42 lnKA. B13 gave a binding signal of -3.32 lnKA. B14 was tested, and the binding signal was -3.32 lnKA. B15 gave a binding signal of -3.45 lnKA. Binder B16 has a binding signal of -0.56 lnKA. B17 was tested, and the binding signal was -1.86 lnKA.
